According to PubChem BioAssay AID743398 (Broad Institute, 2014):
In all, about 300,000 compounds went through this assay and about 3,600 (1.2%) were called active. Cut-off read from the data, not from the text of the source: active = activation above about 30% (passing the limit was not always enough); inconclusive = no clear call, values can overlap the other calls. The entries come from a sample that favours actives as a whole.

Assay: Wnt/beta-catenin pathway activators, primary screen, cell-based, plate reader, single point (AID 743398);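 note: 0% = neutral control wells and 100% = positive control wells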
Conditions: Wnt/beta-catenin reporter cell assay, activator, at 9.35 µM, active compounds read high

activation, active:
COCCNC(=O)C(c1ccc(C)o1)N(Cc1ccccc1)C(=O)Cn1nnc2ccccc21 (stereo unspecified) 40.8%
CN(C)c1ccc(CNC23CN4CN(CN(C4)C2)C3)cc1 35.9%
Cc1cc(NC(=O)CSc2nc3c(cc2C#N)CCCCC3)no1 35.1%
O=C1/C(=C/c2cccs2)CCC1C1CCCC1 (stereo unspecified) 39.6%
O=C(COC(=O)c1ccc(O)cc1O)c1ccc2c(c1)OCCO2 53.6%
C=CCNC(=O)/C=C/c1ccc(C(C)C)cc1 42.6%
Cc1c(C(=O)N2CCCc3ccccc32)sc2nc(-c3ccccc3)cn12 51.4%
CC1Cc2ccccc2N1CC(=O)Nc1ccc(S(N)(=O)=O)cc1 (stereo unspecified) 39%
COc1ccc(OCc2cc(C(=O)N3CCCC3)no2)c2ccccc12 43%
COC(=O)c1sc(-c2ccc(C(C)(C)C)cc2)cc1NC(=O)/C=C/C(=O)O 34.5%
COc1ccc(N=C(C)c2sc3ccccc3c2O)cc1 50.3%

activation, inactive:
COc1ccc(C(=O)O/N=C(\N)c2ccccn2)cc1[N+](=O)[O-] 17%
COC(=O)c1cc2c(c3c4ccccc4n(S(=O)(=O)c4cccc(C)c4)c13)C(=O)N(Cc1ccccc1)C2 -4.66%
CC(=O)NC(c1cccs1)c1cc(Br)c2cccnc2c1O (stereo unspecified) -2.66%
CN(Cc1ccccc1)S(=O)(=O)c1nnc(NC(=O)c2ccccc2F)s1 -0.354%
CCc1nc(SCC(=O)NNC(=O)c2ccc(C)cc2)c2ccccc2n1 -1.15%
Cc1ccc(NC(=O)N2c3ccccc3SC2c2ccco2)c(C)c1 (stereo unspecified) 4.58%
Cc1ccc(C(=O)Nc2nnc(-c3ccncc3)s2)o1 2.92%
Cc1cccc2cc3c(N)c(C(=O)N4CCCc5ccccc54)sc3nc12 -13.9%
COC(=O)[C@]12C[C@H](CC(=O)NCc3cccc(C(F)(F)F)c3)C(=O)N(Cc3ccc4c(c3)OCO4)C1=C[C@H](COCc1ccccc1)O[C@@H]2C -11.9%
Cc1ccc(C)c(CN2CCC(CNC(=O)C3CCCN(c4ncnc5c4nc4n5CCCCC4)C3)CC2)c1 (stereo unspecified) 2.22%
Cc1ccc(Cc2c(-c3ccc(Cl)cc3)nc3c4ccccc4ccn23)cc1 -0.0465%
O=C(CSc1nc2ccccc2o1)N/N=C/c1ccccc1C(=O)O 25.7%
CCOC(=O)C(=O)C1C(=O)Nc2ccccc21 (stereo unspecified) 3.02%
COc1ccc(N2C(=O)c3ccccc3NC2c2ccc(OC)c(CN3CCOCC3)c2)cc1 (stereo unspecified) 7.45%
O=C(c1cc(-c2ccc(O)cc2)on1)N1CCOCC1 19.9%
CC(=O)Nc1ccc(C(=O)NNC(=O)CCCCC(=O)NNC(=O)c2ccc(NC(C)=O)cc2)cc1 1.15%
COC(=O)C1=C(C)N(Cc2cccc(C(F)(F)F)c2)C(=NCc2ccccc2)NC1c1ccc(Cl)cc1 (stereo unspecified) -31.1%
Cc1cccc(C)c1NC(=O)CSc1ccc([N+](=O)[O-])cn1 -1.27%
Cc1c(C(=O)NCC2CCCO2)sc2nc(-c3ccccc3)cn12 (stereo unspecified) 8.78%
CCCCNC(=O)C[C@@H]1C[C@@]2(C(=O)OCC)CCC=C2N(Cc2cccc3ccccc23)C1=O -1.83%
C=CCN=C1NC(c2cccc(C(F)(F)F)c2)C(C(=O)OC)=C(C)N1C (stereo unspecified) 1.05%
O=C(O)c1ccc2c(c1)C(=O)N(NC(=O)c1ccc(O)cc1)C2=O -0.273%
CN1CCCCC(NC(=O)C(C)(C)C)C1=O (stereo unspecified) -0.306%
Cc1ccc(C(=O)N/C(=C/c2cccs2)C(=O)NCC2CCCO2)cc1 (stereo unspecified) -12.8%
CCc1noc(C)c1C(=O)Nc1nc2ccc(OC)cc2s1 9.85%
NC(=O)CSc1nnc(NC(=O)c2ccc(Br)o2)s1 3.36%
Cc1nc(NC(=O)C(C)(C)C)sc1[N+](=O)[O-] -2.63%
CC(=O)C1=C(C)N(Cc2ccc(Cl)cc2)C(=S)NC1c1ccc(F)cc1 (stereo unspecified) -10%
Cc1ccc(NC(=O)c2ccco2)cc1 -2.54%
O=C(NCc1ccccc1)[C@H]1CCCN1C(=O)[C@@H]1CCCN1C(=O)c1ccc(Cl)cc1Cl -5.01%
CC1CCN(C(=O)COC(=O)c2cc(=O)[nH]c3ccccc23)CC1 -3.48%
Cc1ccc2nc(CN(C)C(=O)[C@@H](Cc3ccccc3)NC(=O)[C@H]3O[C@@H](n4ccc(=O)[nH]c4=O)[C@H](O)[C@@H]3O)[nH]c2c1 -3.23%
COc1ccc(NC(=O)c2sc(=O)n(Cc3ccc(S(=O)(=O)N(C)C)cc3)c2C)cc1 -1.18%
Cc1nc(NC(=O)C23CCC(C)(C(=O)O2)C3(C)C)sc1C (stereo unspecified) -2.53%
COc1ccccc1N1CCN(/N=C\C(Br)=C\c2ccccc2)CC1 7.85%
N/C(=N\OC(=O)Cc1ccc([N+](=O)[O-])cc1)c1ccccn1 1.55%
O=C(C(=O)N1CCC(c2ccccc2)CC1)c1ccccc1 -2.25%
O=C(NCCOc1ccccc1)c1ccccc1F 2.79%
COc1cc(N=Cc2c(O)c3ccccc3oc2=O)c(OC)cc1Cl -0.517%
Nc1[nH]c(C(=O)c2ccccc2)c(-c2ccc(Cl)cc2Cl)c1C(=O)c1ccccc1 3.74%
COC(=O)c1sccc1NC(=O)c1ccc(Cl)cc1 -0.421%
CCC(CC)C(C(=O)NC1CCCC1)N1CCN(c2cc(C)nc3ccccc23)CC1 (stereo unspecified) -1.19%
COc1cccc(CNC(=O)[C@H]2CCCN2C(=O)[C@H]2CCCN2C(=O)C2CCCCC2)c1 0.974%
COc1cc(OC)cc(-c2c(-c3ccc(F)cc3)c3cc(-c4ccc5cc[nH]c5c4)ccc3n2C)c1 -17.5%
CSCCC(NC(=O)COc1ccccc1)C(=O)N1CCN(c2cccc(C(F)(F)F)c2)CC1 (stereo unspecified) -3.61%
